RAD54 inh – blocks human RAD54 Holliday junction branch migration | Q92698 | FAM/BHQ fluorescence | inhibition, % at 10.4 µM | 360,000 compounds, 0.14% hits | AID 602329;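 active = mean normalized replicate activity at least 40 and at least half of replicates scoring 40 or more; inconclusive = only one of the two criteria met; inactive = mean below 40 and under half of replicates reaching 40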;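 note: 0% = median of neutral control wells and 100% = median of positive control wells; inhibitors cause a drop in the FAM fluorescence signal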
Target sequence (Q92698 whole entry, looked up): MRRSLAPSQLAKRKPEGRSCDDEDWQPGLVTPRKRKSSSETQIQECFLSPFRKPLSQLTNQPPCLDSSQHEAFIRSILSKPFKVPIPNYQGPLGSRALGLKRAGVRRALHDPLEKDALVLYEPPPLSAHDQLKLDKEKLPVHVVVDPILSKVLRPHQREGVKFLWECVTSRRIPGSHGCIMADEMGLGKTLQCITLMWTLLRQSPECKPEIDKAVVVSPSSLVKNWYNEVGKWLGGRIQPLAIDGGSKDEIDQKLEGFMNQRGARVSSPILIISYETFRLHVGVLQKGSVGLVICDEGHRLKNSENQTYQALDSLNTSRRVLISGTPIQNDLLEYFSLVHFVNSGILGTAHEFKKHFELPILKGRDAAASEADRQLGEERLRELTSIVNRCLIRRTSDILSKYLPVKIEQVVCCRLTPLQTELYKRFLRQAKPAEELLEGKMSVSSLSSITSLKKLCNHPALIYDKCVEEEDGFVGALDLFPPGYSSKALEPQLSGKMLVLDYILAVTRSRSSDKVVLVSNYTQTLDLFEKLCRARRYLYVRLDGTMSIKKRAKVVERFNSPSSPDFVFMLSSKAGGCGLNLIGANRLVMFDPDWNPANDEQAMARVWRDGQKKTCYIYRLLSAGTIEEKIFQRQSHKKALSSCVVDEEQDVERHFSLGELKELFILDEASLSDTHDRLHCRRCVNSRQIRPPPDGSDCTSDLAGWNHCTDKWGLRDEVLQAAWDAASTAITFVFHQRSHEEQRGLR
MLL AF4-AF9 inh – inhibitors of human MLL-AF4/AF9 interaction | P42568 | AlphaScreen, biotin-AF4 peptide binding to FLAG-AF9 | inhibition, % at 10 µM | 350,000 compounds, 0.47% hits | AID 651704;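 active = every replicate reaching a set inhibition limit, whatever the replicate mean, cut at about 25% in these data; inconclusive = mean inhibition reaches that limit but some replicates miss it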;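 note: 0% = plate neutral control median and 100% = total signal loss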
DENV2 CPE rescue – DENV2-induced cell death inhibition; DENV2-infected cells, cytopathic effect rescue, plate reader; CPE inhibition, % at 9.99 µM; 350,000 compounds, 1.7% hits; in the data active = CPE inhibition above about 20%, passing the limit was not always enough; inconclusive = no clear call, values can overlap the other calls; tested in BHK-21 cells;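 note: 0% = median of neutral control wells and 100% = median of positive control wells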
dFosB activator – activators of mouse delta FosB homodimer; P13346; purified delta FosB, TAMRA-CDK5 oligo fluorescence polarization; percent of positive-control signal above neutral wells; activation, % at 25 µM; 340,000 compounds, 0.99% hits;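 active = mean activation above about 17%, with every replicate also reaching it, limit read from the data, passing the limit was not always enough; inconclusive = only one of the two conditions met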
RAD52 inh – blocks human RAD52 DNA annealing; AID 651710; recombinant RAD52 DNA annealing, FRET fluorescence; 360,000 compounds, 0.46% hits; inhibition, % at 18.7 µM;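 active = every replicate showing at least 50% inhibition; inconclusive = mean inhibition at least 50% but not in every replicate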
INS-1E GSIS act – GLuc luminescence reporter in INS-1E cells, primary screen for activators of glucose-dependent secretion of insulin | INS-1E GLuc reporter insulin secretion, 2-3 h | activation, % at 16.6 µM | 370,000 compounds, 0.61% hits;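 active = lowest replicate activation of at least 40%, so every replicate reaches that level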;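 note: 0% = median of neutral control wells and 100% = median of IBMX positive control wells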
The depositor's hits bear a star. Sampled rows, rich in hits. Any-hit rate of the full collection: about 3.1%.

O=C(C[C@H]1C[C@H]2c3cc(NC(=O)c4cccnc4)ccc3O[C@H]2[C@H](CO)O1)NCc1cccc(F)c1 was read as RAD54 inh -8.7, MLL AF4-AF9 inh -0.9, DENV2 CPE rescue 2.6, RAD52 inh 6.4 and INS-1E GSIS act -2.9.
Screening COC(=O)/C=C1\OCc2cc(OC)c(OC)cc21 returned DENV2 CPE rescue 10.5, RAD52 inh 1.7 and INS-1E GSIS act 54.7*.
Screening Cc1ccc(S(=O)(=O)N2CCOCC2)cc1C(=O)Nc1cccc(C(=O)NC2CC2)c1 returned RAD54 inh -1.7, MLL AF4-AF9 inh 0.8, DENV2 CPE rescue -8.8, dFosB activator -2.3, RAD52 inh -14.5 and INS-1E GSIS act -1.8.
Screening CC1Cc2ccccc2N1C(=S)NC(=O)c1ccc(Cl)cc1Cl (stereo not drawn) returned RAD54 inh -12.1, MLL AF4-AF9 inh -11.2, DENV2 CPE rescue 14.7, dFosB activator 4.6, RAD52 inh -64.9 and INS-1E GSIS act -4.9.
`COc1ccc(S(=O)(=O)Nc2ccc3c(c2)C(=O)N([C@H](C)CO)C[C@H](C)[C@@H](CN(C)Cc2ccc4c(c2)OCO4)OCCCC[C@@H](C)O3)cc1` gave RAD54 inh 5.7, MLL AF4-AF9 inh -1.6, DENV2 CPE rescue 23.0*, RAD52 inh 17.9 and INS-1E GSIS act -2.4.
`Cc1ccc2sc(N3CCN(C(=O)c4ccc([N+](=O)[O-])o4)CC3)nc2c1C` gave RAD54 inh 3.4, MLL AF4-AF9 inh -1.4, DENV2 CPE rescue -3.5, dFosB activator -1.0, RAD52 inh -8.1 and INS-1E GSIS act 87.4*.
For C[C@@H]1CN([C@H](C)CO)C(=O)c2cccc(NS(=O)(=O)c3ccccc3)c2O[C@@H]1CN(C)S(=O)(=O)c1ccc(F)cc1 the results were RAD54 inh 15.2, DENV2 CPE rescue -1.1 and INS-1E GSIS act -1.9.
For CCCC#Cc1ccc([C@H]2[C@@H](CO)N3C(=O)CN(C(=O)Nc4ccccc4F)C[C@H]23)cc1 the results were MLL AF4-AF9 inh 0.8, DENV2 CPE rescue inconclusive, RAD52 inh -10.4 and INS-1E GSIS act -5.3.
C[C@H](CO)N1C[C@H](C)[C@H](CN(C)C(=O)NC2CCCCC2)Oc2ccc(NC(=O)Nc3cccc4ccccc34)cc2CC1=O was read as RAD54 inh 2.5, MLL AF4-AF9 inh -23.0, DENV2 CPE rescue -3.9, RAD52 inh 12.8 and INS-1E GSIS act -49.4.
`COc1ccc(CCNC(=O)COC(=O)C2CC2C)cc1OC` (stereo not drawn) gave RAD54 inh -6.3, MLL AF4-AF9 inh -1.2, DENV2 CPE rescue 9.1, dFosB activator 4.8, RAD52 inh -17.8 and INS-1E GSIS act 57.3*.
For COc1ccc(C(CNS(=O)(=O)c2ccc(NC(C)=O)c(OC)c2)N2CCCC2)cc1 (stereo not drawn) the results were RAD54 inh 6.5, MLL AF4-AF9 inh -2.6, DENV2 CPE rescue 35.8*, dFosB activator -4.2, RAD52 inh -59.2 and INS-1E GSIS act 14.4.
`CN(N=Nc1ccc([N+](=O)[O-])cc1)c1ccccc1` gave RAD54 inh -1.6, MLL AF4-AF9 inh 6.6, DENV2 CPE rescue -6.9, dFosB activator -13.0, RAD52 inh inactive and INS-1E GSIS act -4.2.
Screening CO[C@H]1CN(C)C(=O)c2ccc(NC(=O)C3CCC3)cc2OC[C@@H](C)NC[C@@H]1C returned RAD54 inh 2.1, MLL AF4-AF9 inh -2.4, DENV2 CPE rescue -4.2, RAD52 inh 0.0 and INS-1E GSIS act 0.2.
C[C@H]1CCCCO[C@H](CN(C)C(=O)CCCN(C)C)[C@@H](C)CN([C@@H](C)CO)C(=O)c2cc(NC(=O)CCC(F)(F)F)ccc2O1 was read as RAD54 inh 2.0, MLL AF4-AF9 inh -0.6, DENV2 CPE rescue -3.7, RAD52 inh 2.8 and INS-1E GSIS act 27.8.
`COc1ccc(S(=O)(=O)N(C)C[C@H]2Oc3c(NC(=O)Nc4ccc5c(c4)OCO5)cccc3C(=O)N([C@@H](C)CO)C[C@@H]2C)cc1` gave RAD54 inh 4.6, MLL AF4-AF9 inh 3.2, DENV2 CPE rescue -5.0, RAD52 inh -7.8 and INS-1E GSIS act 2.7.
For Clc1ccc(-c2csc(-c3cccnc3)n2)s1 the results were RAD54 inh -2.6, MLL AF4-AF9 inh -0.3, DENV2 CPE rescue 51.0*, dFosB activator -6.4, RAD52 inh -12.8 and INS-1E GSIS act 9.8.
Cc1cc(C)nc(NS(=O)(=O)c2ccc(N/C=C/C(=O)c3ccc(Cl)c(Cl)c3)cc2)n1 was read as RAD54 inh -7.7, dFosB activator 10.2 and INS-1E GSIS act 63.0*.
COc1cc2c(cc1OC)/C(=C/C(=O)OCc1ccccc1)OC2 was read as MLL AF4-AF9 inh 0.2, DENV2 CPE rescue -6.4, RAD52 inh -43.0 and INS-1E GSIS act 8.0.
Screening COc1ccc(CN(C)C[C@H]2OCCCC[C@H](C)Oc3ccc(NC(=O)Nc4ccc(OC)cc4)cc3C(=O)N([C@@H](C)CO)C[C@@H]2C)cc1 returned RAD54 inh 7.3, MLL AF4-AF9 inh 0.9, DENV2 CPE rescue inconclusive, RAD52 inh 45.5 and INS-1E GSIS act -34.9.
O=C(C[C@H]1C/C=C\CC[C@@H](Cc2ccc(F)cc2)C(=O)O[C@H](c2ccccc2)CNC1=O)N[C@H](CO)Cc1ccccc1 was read as RAD54 inh -9.0, MLL AF4-AF9 inh -6.2, DENV2 CPE rescue -7.3, dFosB activator 3.8 and RAD52 inh -5.1.
`OC[C@H]1[C@@H]2c3ccccc3NC[C@@H]2N1Cc1ccccc1Cl` gave RAD54 inh -2.9, MLL AF4-AF9 inh 3.6, DENV2 CPE rescue 32.5*, RAD52 inh 3.7 and INS-1E GSIS act 14.6.
For CCNC(=O)[C@@H]1[C@@H](CO)[C@@H]2Cn3c(ccc(-c4ccccc4)c3=O)[C@@H]2N1C(=O)C1CCC1 the results were RAD54 inh 2.3, MLL AF4-AF9 inh -3.2, DENV2 CPE rescue 0.9, RAD52 inh -2.5 and INS-1E GSIS act 8.2.
Screening O=C(NC1CCN(Cc2ccccc2)CC1)c1ccc(CS(=O)c2ccccc2Cl)o1 (stereo not drawn) returned RAD54 inh -6.5, MLL AF4-AF9 inh 1.5, DENV2 CPE rescue 70.4* and RAD52 inh -25.1.
Screening C[C@H](CO)N1C[C@H](C)[C@H](CN(C)Cc2ccccc2)Oc2c(NS(=O)(=O)c3ccc(F)cc3)cccc2C1=O returned RAD54 inh -7.0, MLL AF4-AF9 inh -0.8, DENV2 CPE rescue 104.5*, RAD52 inh -4.6 and INS-1E GSIS act -10.2.
Screening O=c1[nH]c2cc(Cl)c(Cl)cc2o1 returned RAD54 inh 13.3, MLL AF4-AF9 inh 2.5, DENV2 CPE rescue 2.9, dFosB activator 9.8 and RAD52 inh 33.8.
`COc1ccccc1CNC(=O)C[C@H]1CC[C@@H](NC(=O)CC2CC2)[C@@H](CO)O1` gave RAD54 inh -8.5, MLL AF4-AF9 inh -2.5, DENV2 CPE rescue 8.7, RAD52 inh -11.5 and INS-1E GSIS act -0.5.
For O=C(O)c1ccc(S(=O)(=O)NCc2ccc3c(c2)OCO3)cc1 the results were RAD54 inh -2.6, MLL AF4-AF9 inh -2.7, DENV2 CPE rescue -7.2, dFosB activator 6.0, RAD52 inh -19.4 and INS-1E GSIS act 43.1*.
For C[C@H]1CN([C@@H](C)CO)C(=O)Cc2cc(NC(=O)Cc3cn(C)c4ccccc34)ccc2O[C@@H]1CN(C)C(=O)Nc1cccc2ccccc12 the results were RAD54 inh 10.9, MLL AF4-AF9 inh -2.2, DENV2 CPE rescue 21.3*, RAD52 inh -10.4 and INS-1E GSIS act -9.0.
